About 8,800 targets were measured; listed, in parts, are those with a hit and a random draw of the rest. About 0.5% of all pairs of compound and target were hits.
Columns and labels:
Experiment in all cases: log2 fold change, soluble protein after heating vs DMSO (PISA); higher = thermal stabilisation; K562 lysate, 10 uM; active = over 0.2 and 3.5 SD of the protein, either way, in both replicates (recomputed)
[1] = compound: C#Cc1cccc(Nc2ncnc3cc(OCCOC)c(OCCOC)cc23)c1 [erlotinib]
Procedure, shortened: (§1)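 Pellets of K562 cells were dounce-homogenised in PBS pH 7.4 with 1 mM MgCl2, and the crude extract was held at 1 mg/mL protein for a 30 min treatment with 10 μM compound. Aliquots were heated for 3 min over 48°C-58°C and pooled before NP-40 was added to 0.5% at 4°C. The supernatant from 21,000xg for 90 min was quantified by TMTpro 16plex LC-MS/MS with channel sums equalised. Values are reported from duplicates as log-two fold change in thermal stability relative to solvent controls.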

[2] = compound: C/C(=N\NC(=O)C1=CC(=CC=C1)S(=O)(=O)N2CCOCC2)/C3=C(C=CC(=C3)Cl)O
Procedure, shortened: as §1

[3] = compound: C1=CC(=CC=C1C2=NC3=C(N2)C=C(C=C3)C(=O)N)OC4=CC=C(C=C4)Cl
Procedure, shortened: as §1

[4] = compound: C1=CC2=C(C=CC(=C2)/C=C\3/C(=O)NC(=NCC4=CC=CS4)S3)N=C1
Procedure, shortened: as §1

[5] = compound: C1=CC2=NC=CN=C2C=C1/C=C/3\C(=O)NC(=O)S3
Procedure, shortened: as §1

[6] = compound: C1=CC=C(C=C1)C2=NC(=C(N2)C3=CC=NC=C3)C4=CC(=C(C=C4)Cl)O
Procedure, shortened: as §1

[7] = compound: C1=CC=C2C(=C1)C3=NNC4=CC=CC(=C43)C2=O
Procedure, shortened: as §1

[8] = compound: C1CCN(C1)C(=O)NC2=CC=CC(=C2)NC3=NC=C(C(=N3)NCCC4=CN=CN4)Br
Procedure, shortened: as §1

[9] = compound: C1CN(CCC1(CC2=CC=C(C=C2)Cl)N)C3=NC=NC4=C3C=CN4
Procedure, shortened: as §1

[10] = compound: C1COCCN1CCN2C3=CC=CC=C3N=C2NC(=O)C4=CC(=CC=C4)[N+](=O)[O-] [IRAK-1-4 Inhibitor I]
Procedure, shortened: as §1

Measured: log2 fold change

DYRK1A (UniProt Q13627)
inactive: [1] -0.061 | [2] -0.057 | [3] -0.004 | [4] 0.186 | [5] 0.175 | [6] 0.016 | [7] 0.084 | [8] -0.008 | [9] -0.034 | [10] -0.046

EIF2B4 (UniProt Q9UI10)
Chain of UniProt Q9UI10 (Q9UI10 whole entry, looked up): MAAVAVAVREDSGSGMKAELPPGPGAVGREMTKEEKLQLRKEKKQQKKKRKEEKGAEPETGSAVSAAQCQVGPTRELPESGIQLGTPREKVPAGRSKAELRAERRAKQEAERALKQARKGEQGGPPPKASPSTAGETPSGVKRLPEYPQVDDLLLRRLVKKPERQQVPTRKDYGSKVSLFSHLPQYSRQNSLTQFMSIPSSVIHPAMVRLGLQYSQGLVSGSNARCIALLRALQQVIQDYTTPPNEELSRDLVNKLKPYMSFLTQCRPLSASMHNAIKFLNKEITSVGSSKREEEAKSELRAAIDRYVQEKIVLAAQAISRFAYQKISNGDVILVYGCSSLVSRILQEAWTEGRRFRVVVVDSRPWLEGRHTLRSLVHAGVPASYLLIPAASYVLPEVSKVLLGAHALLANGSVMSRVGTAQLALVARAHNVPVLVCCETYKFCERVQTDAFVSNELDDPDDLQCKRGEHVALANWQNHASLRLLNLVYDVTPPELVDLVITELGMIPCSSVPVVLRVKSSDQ
inactive: [1] 0.066 | [2] -0.063 | [3] -0.027 | [4] -0.178 | [5] -0.02 | [6] -0.121 | [7] 0.105 | [8] -0.009 | [9] 0.07 | [10] 0.118

GDPD1 (UniProt Q8N9F7)
inactive: [1] -0.037 | [2] 0.248 | [3] -0.112 | [4] 0.001 | [5] -0.041 | [6] 0.011 | [7] -0.024 | [8] 0.032 | [9] 0.086 | [10] 0.038

FAM83D (UniProt Q9H4H8)
inactive: [1] 0.033 | [2] 0.013 | [3] -0.049 | [4] 0.006 | [5] 0 | [6] -0.009 | [7] -0.003 | [8] -0.005 | [9] -0.004 | [10] 0.019

EDC4 (UniProt Q6P2E9)
inactive: [1] 0.002 | [2] -0.026 | [3] -0.022 | [4] 0.001 | [5] 0.006 | [6] -0.001 | [7] -0.02 | [8] -0.015 | [9] 0.014 | [10] 0.013

DUS3L (UniProt Q96G46)
Chain of UniProt Q96G46 (Q96G46 whole entry, looked up): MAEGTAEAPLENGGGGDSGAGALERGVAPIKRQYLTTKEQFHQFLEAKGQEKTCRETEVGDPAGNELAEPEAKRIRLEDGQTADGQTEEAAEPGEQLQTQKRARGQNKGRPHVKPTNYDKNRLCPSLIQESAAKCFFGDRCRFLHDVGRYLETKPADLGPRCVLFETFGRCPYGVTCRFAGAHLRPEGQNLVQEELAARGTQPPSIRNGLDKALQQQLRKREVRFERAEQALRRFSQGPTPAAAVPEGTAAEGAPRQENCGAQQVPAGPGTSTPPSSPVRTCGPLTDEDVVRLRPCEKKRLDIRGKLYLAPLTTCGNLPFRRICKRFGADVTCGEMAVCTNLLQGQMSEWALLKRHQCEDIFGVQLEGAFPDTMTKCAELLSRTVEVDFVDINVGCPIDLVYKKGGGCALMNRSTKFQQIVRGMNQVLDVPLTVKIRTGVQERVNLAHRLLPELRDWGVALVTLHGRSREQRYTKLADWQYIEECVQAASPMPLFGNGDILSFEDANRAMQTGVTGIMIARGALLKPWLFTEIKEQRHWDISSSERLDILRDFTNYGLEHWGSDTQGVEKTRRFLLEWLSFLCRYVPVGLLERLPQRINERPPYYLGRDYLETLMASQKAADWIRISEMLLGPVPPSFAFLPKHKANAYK
inactive: [1] -0.009 | [2] -0.001 | [3] 0.048 | [4] 0.059 | [5] 0.013 | [6] 0.032 | [7] -0.013 | [8] -0.012 | [9] -0.007 | [10] 0.017

GGT7 (UniProt Q9UJ14)
Chain of UniProt Q9UJ14 (Q9UJ14 whole entry, looked up): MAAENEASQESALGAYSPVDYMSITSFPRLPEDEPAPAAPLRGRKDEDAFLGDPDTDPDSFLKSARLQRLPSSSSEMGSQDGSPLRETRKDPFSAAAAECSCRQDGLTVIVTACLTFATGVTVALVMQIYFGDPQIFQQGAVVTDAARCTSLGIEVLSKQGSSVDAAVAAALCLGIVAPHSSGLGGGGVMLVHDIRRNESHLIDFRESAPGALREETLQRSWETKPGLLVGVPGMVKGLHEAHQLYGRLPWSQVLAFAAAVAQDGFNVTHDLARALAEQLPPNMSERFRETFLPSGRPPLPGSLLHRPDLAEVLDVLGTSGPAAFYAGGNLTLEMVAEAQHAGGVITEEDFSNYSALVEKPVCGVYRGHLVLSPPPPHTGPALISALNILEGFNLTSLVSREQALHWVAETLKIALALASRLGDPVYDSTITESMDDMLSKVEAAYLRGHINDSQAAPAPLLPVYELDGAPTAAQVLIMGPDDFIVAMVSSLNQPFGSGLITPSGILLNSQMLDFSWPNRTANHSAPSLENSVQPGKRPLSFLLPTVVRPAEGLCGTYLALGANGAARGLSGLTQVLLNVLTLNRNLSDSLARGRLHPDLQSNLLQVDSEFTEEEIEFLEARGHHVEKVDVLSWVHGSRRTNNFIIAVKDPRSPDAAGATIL
inactive: [1] -0.04 | [2] 0.07 | [3] 0.021 | [4] -0.116 | [5] 0.094 | [6] -0.059 | [7] 0.018 | [8] 0.026 | [9] -0.023 | [10] 0.027

FYN (UniProt P06241)
Chain of UniProt P06241 (P06241 whole entry, looked up): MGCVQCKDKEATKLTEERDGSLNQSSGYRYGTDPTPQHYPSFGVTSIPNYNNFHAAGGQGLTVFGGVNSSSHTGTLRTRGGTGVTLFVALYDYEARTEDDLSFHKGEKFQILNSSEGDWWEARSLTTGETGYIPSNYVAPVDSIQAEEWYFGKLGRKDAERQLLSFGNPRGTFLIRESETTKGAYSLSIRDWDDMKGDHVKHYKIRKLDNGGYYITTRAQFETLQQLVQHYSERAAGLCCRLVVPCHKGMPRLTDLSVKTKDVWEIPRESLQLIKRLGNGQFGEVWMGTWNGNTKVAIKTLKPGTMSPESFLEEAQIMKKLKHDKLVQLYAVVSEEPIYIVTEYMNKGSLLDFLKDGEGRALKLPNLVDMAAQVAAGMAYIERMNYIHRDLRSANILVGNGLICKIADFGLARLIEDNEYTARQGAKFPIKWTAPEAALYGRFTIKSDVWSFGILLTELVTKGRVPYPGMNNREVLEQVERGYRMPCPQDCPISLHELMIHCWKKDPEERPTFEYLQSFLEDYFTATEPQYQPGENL
inactive: [1] -0.028 | [2] 0.02 | [3] 0.025 | [4] 0.028 | [5] -0.062 | [6] 0.058 | [7] 0.092 | [8] 0.132 | [9] -0.018 | [10] -0.145

FBLL1 (UniProt A6NHQ2)
inactive: [1] -0.003 | [2] -0.015 | [3] -0.008 | [4] 0.059 | [5] 0.075 | [6] -0.031 | [7] -0.031 | [8] 0.021 | [9] 0.022 | [10] -0.004

FLT4 (UniProt P35916)
inactive: [1] 0.047 | [2] 0.036 | [3] 0.038 | [4] 0.039 | [5] 0.075 | [6] 0.046 | [7] 0.044 | [8] -0.097 | [9] 0.087 | [10] -0.029

FCHO1 (UniProt O14526)
inactive: [1] 0.062 | [2] 0.034 | [3] 0.045 | [4] -0.055 | [5] 0.024 | [6] 0.065 | [7] -0.064 | [8] -0.044 | [9] -0.022 | [10] -0.021

FASTKD2 (UniProt Q9NYY8)
inactive: [1] 0.028 | [2] 0.041 | [3] -0.005 | [4] 0.03 | [5] 0.019 | [6] -0.007 | [7] -0.018 | [8] 0.013 | [9] 0.002 | [10] 0.016

EPB41, A0A2R8Y6D0
inactive: [1] 0.134 | [2] 0.064 | [3] -0.187 | [4] -0.012 | [5] -0.004 | [6] 0.066 | [7] -0.004 | [8] -0.042 | [9] 0.054 | [10] -0.071

FKBP8 isoform 2 (UniProt Q14318)
Chain of UniProt Q14318 (Q14318 whole entry, looked up): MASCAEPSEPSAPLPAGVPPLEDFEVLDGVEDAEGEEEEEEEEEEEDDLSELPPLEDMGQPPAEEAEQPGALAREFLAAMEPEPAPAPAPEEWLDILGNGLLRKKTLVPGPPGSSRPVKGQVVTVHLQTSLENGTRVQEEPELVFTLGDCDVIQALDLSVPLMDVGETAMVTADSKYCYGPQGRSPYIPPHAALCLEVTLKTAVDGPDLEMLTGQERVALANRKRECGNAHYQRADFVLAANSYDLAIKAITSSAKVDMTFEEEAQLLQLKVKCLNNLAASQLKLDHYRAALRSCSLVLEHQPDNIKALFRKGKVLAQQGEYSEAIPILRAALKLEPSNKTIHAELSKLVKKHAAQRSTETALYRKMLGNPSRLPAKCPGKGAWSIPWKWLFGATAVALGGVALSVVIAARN
inactive: [1] -0.011 | [2] 0.041 | [3] 0.012 | [4] 0.002 | [5] -0.005 | [6] 0.01 | [7] 0 | [8] -0.054 | [9] 0.001 | [10] 0.008

GALK1 isoform 2 (UniProt P51570)
Chain of UniProt P51570 (P51570 whole entry, looked up): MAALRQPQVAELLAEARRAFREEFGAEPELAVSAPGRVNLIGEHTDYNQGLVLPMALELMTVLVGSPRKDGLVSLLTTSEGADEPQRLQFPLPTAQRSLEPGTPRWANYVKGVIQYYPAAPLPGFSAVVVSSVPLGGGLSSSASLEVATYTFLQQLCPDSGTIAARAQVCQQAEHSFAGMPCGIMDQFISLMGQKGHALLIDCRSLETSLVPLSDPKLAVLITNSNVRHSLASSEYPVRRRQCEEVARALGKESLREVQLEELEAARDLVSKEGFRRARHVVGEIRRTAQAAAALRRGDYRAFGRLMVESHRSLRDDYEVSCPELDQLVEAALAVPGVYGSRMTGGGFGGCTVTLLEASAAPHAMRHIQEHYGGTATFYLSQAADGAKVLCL
inactive: [1] 0.021 | [2] 0.022 | [3] 0.01 | [4] -0.076 | [5] -0.024 | [6] -0.015 | [7] -0.031 | [8] 0.023 | [9] 0.058 | [10] 0.042

FPGT (UniProt O14772)
inactive: [1] 0.031 | [2] -0.005 | [3] -0.003 | [4] 0.011 | [5] 0.023 | [6] -0.002 | [7] -0.108 | [8] 0.006 | [9] -0.013 | [10] 0.023

FYB1 isoform 3 (UniProt O15117)
inactive: [1] -0.019 | [2] -0.043 | [3] -0.003 | [4] -0.073 | [5] 0.009 | [6] 0.015 | [7] -0.025 | [8] -0.012 | [9] 0.028 | [10] 0.024

EPN2 (UniProt O95208)
inactive: [1] 0.054 | [2] -0.08 | [3] -0.001 | [4] -0.011 | [5] -0.059 | [6] -0.039 | [7] 0.003 | [8] -0.003 | [9] 0.007 | [10] -0.005

DST (UniProt Q03001)
inactive: [1] 0.025 | [2] -0.035 | [3] 0.046 | [4] -0.03 | [5] -0.042 | [6] 0 | [7] -0.16 | [8] -0.046 | [9] 0 | [10] 0.04

FAM83A (UniProt Q86UY5)
inactive: [1] 0 | [2] 0.168 | [3] 0.097 | [4] 0.038 | [5] -0.054 | [6] -0.107 | [7] -0.031 | [8] -0.062 | [9] 0.008 | [10] 0.019

FNTB (UniProt P49356)
inactive: [1] -0.03 | [2] -0.038 | [3] 0.011 | [4] 0.013 | [5] -0.034 | [6] -0.005 | [7] -0.02 | [8] 0.028 | [9] -0.022 | [10] -0.006

GBF1 (UniProt Q92538)
inactive: [1] 0.044 | [2] 0.043 | [3] -0.036 | [4] -0.009 | [5] 0.002 | [6] -0.008 | [7] -0.012 | [8] -0.007 | [9] 0.023 | [10] 0.058

ESRRA (UniProt P11474)
inactive: [1] 0.065 | [2] 0.171 | [3] -0.037 | [4] 0.06 | [5] -0.131 | [6] -0.033 | [7] -0.112 | [8] -0.018 | [9] 0.2 | [10] 0.029

GCDH (UniProt Q92947)
Chain of UniProt Q92947 (Q92947 whole entry, looked up): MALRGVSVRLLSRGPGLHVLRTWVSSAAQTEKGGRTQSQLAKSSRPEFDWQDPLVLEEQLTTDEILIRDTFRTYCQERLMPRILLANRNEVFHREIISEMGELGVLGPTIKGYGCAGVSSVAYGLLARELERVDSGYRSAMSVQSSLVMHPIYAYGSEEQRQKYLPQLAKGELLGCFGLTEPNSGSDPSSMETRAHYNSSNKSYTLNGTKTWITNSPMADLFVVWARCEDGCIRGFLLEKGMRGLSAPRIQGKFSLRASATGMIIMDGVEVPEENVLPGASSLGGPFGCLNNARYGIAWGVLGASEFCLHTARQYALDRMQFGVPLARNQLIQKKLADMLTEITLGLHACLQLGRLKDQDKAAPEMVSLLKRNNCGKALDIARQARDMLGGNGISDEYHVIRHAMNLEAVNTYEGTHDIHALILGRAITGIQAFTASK
inactive: [1] -0.038 | [2] 0.1 | [3] -0.023 | [4] 0.051 | [5] 0.089 | [6] -0.027 | [7] 0.009 | [8] 0 | [9] 0 | [10] 0.011

DVL2 (UniProt O14641)
inactive: [1] 0.012 | [2] -0.028 | [3] 0.011 | [4] -0.015 | [5] 0.03 | [6] -0.055 | [7] -0.029 | [8] 0.001 | [9] 0.067 | [10] -0.073

FDX2 (UniProt Q6P4F2)
inactive: [1] -0.051 | [2] 0.063 | [3] 0.044 | [4] 0.065 | [5] -0.009 | [6] -0.041 | [7] -0.054 | [8] -0.402 | [9] -0.17 | [10] 0.05

EBP (UniProt Q15125)
Chain of UniProt Q15125 (Q15125 whole entry, looked up): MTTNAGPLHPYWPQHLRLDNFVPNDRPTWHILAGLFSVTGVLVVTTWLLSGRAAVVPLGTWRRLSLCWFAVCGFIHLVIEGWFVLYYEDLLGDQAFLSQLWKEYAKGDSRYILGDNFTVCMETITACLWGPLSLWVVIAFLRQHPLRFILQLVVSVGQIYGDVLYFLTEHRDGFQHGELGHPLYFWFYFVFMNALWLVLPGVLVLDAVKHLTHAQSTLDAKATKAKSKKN
inactive: [1] 0.055 | [2] 0.015 | [3] -0.073 | [4] -0.068 | [5] 0.01 | [6] -0.03 | [7] -0.128 | [8] 0.008 | [9] 0.047 | [10] 0.086

FAT2 (UniProt Q9NYQ8)
inactive: [1] 0.215 | [2] -0.092 | [3] -0.311 | [4] 0.038 | [5] -0.076 | [6] -0.135 | [7] -0.147 | [8] -0.007 | [9] 0.01 | [10] -0.016

GEMIN4 (UniProt P57678)
Chain of UniProt P57678 (P57678 whole entry, looked up): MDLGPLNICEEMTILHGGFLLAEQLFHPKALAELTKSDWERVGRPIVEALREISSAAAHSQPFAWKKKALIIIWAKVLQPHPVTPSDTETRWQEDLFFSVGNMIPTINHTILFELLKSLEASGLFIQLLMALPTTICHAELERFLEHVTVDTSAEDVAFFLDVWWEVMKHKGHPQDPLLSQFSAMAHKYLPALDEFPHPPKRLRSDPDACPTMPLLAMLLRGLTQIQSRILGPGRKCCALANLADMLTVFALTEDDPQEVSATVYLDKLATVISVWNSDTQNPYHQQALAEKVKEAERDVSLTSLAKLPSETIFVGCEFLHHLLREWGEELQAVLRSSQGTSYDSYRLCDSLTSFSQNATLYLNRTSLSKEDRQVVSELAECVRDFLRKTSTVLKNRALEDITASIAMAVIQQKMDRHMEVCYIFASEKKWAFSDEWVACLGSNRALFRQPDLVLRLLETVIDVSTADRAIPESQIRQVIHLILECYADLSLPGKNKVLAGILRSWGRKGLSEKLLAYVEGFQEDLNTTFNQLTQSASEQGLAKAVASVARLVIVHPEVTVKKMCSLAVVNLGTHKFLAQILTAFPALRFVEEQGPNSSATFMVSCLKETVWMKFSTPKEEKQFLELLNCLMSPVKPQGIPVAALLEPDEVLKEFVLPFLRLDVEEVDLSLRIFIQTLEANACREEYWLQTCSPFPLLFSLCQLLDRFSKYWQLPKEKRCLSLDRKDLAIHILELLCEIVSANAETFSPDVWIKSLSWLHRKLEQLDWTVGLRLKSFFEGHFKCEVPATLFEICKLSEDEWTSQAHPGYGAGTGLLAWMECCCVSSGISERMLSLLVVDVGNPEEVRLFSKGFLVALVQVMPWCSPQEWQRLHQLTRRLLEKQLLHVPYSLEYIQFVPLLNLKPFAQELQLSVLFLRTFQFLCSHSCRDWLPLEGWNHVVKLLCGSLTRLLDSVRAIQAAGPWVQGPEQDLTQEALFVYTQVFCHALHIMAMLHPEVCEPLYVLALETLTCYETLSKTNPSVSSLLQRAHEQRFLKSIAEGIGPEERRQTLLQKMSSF
inactive: [1] 0.023 | [2] -0.029 | [3] -0.036 | [4] 0.046 | [5] 0.038 | [6] -0.017 | [7] -0.032 | [8] -0.004 | [9] 0.018 | [10] -0.023

GCN1 (UniProt Q92616)
inactive: [1] 0.048 | [2] 0.066 | [3] -0.086 | [4] 0.022 | [5] 0.054 | [6] 0.026 | [7] -0.016 | [8] -0.008 | [9] 0.003 | [10] 0.008
